# Compounds without any hit were thinned out: in the full panel of roughly 83,000, 20% have a hit.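 Plates (96-well) were seeded with cells, treated with compound at one concentration, and incubated for 48 hours before percent growth was determined.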 A number with no mark means an inactive call. Calls of active or inactive are those of the source. Rule for the calls: active = growth percent below 10; inactive = the rest.
# System: MDA-MB-468 breast
# Test: NCI-60 one-dose screen, 48 h (100 = growth as untreated, 0 = no growth, -100 = all killed)
# Conditions: 10 µM unless noted
row,SMILES,growth
1,COc1ccc(-c2nn(-c3cccc(Cl)c3)cc2-c2cc(-c3ccccc3)nc(N)n2)cc1,30%
2,CCc1ccc(-c2ccc(NC3CCCCCC3)nn2)cc1S(N)(=O)=O,102%
3,COc1ccccc1C(=O)O/N=C(\N)Cc1cccc2ccccc12,61.6%
4,CCCn1cc(/C=N\N=C2\C(=O)Nc3ccc(C)cc32)c2ccccc21,25.2%
5,O=C(N/N=C/c1ccc([N+](=O)[O-])o1)c1[nH]c2ccc(Br)cc2c1-c1ccccc1,24.8%
6,COc1ccc2c(c1)/C(=C\c1c[nH]c3ccc(F)cc13)C(=O)N2,2.93% (active)
7,CCCCN(CCCC)c1ccc(C(=O)O)cc1,101%
8,Cc1cc(N2CCCCCC2)nc(NC2CCCC(Nc3ccnc4cc(Cl)ccc34)C2)n1 (stereo unspecified),-63.9% (active)
9,CC(=O)C1=C(O)C=C2Oc3c(C(=O)/C=C/c4c(Cl)cccc4Cl)c(O)c(C)c(O)c3[C@]2(C)C1=O,-39.7% (active)
10,COc1ccc(S(=O)(=O)N2CCN(c3cc4c(cc3F)c(=O)c(C(=O)O)cn4C3CC3)CC2)c(OC)c1,86.4%
11,CC1OC(O[C@@H]2[C@H](O)C(CO)OC(O[C@H]3COC(O[C@H]4CC[C@]5(C)[C@H]6CC[C@]78OC[C@@]9(CCC(C)(C)C[C@H]97)[C@H](O)C[C@@]8(C)[C@]6(C)CC[C@H]5C4(C)C)[C@@H](OC4OC(CO)[C@@H](O)[C@@H](O)[C@@H]4O)[C@@H]3O)[C@H]2OC2OC[C@@H](O)[C@@H](O)[C@@H]2O)[C@@H](O)[C@@H](O)[C@H]1O (stereo partly specified),-39.3% (active)

# Source: PubChem BioAssay (NCI)
